High-throughput results as filed in PubChem BioAssay.
Hits are enriched below; roughly 1.6% of the tested compounds scored in any of these assays.
KCNQ2 pot: KCNQ2 (rat) channel potentiation | O88943 | CHO-K1 KCNQ2, FluxOR thallium flux fluorescence; hits give high values | B-score at 10 µM | 310,000 tested, 0.54% active | AID 2239;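 active = fluorescence ratio B-score at least 3 SD of library B-scores, with initial fluorescence B-score within 3 of them, cut at about 5.3 in these data; same plate scores as AID 2156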;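 note: B-score of peak minus minimum over baseline fluorescence ratio after K+ and Tl+ stimulus; positive B-score means potentiation of KCNQ2 with more thallium influx and brighter signal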
Target sequence (O88943 whole entry, looked up): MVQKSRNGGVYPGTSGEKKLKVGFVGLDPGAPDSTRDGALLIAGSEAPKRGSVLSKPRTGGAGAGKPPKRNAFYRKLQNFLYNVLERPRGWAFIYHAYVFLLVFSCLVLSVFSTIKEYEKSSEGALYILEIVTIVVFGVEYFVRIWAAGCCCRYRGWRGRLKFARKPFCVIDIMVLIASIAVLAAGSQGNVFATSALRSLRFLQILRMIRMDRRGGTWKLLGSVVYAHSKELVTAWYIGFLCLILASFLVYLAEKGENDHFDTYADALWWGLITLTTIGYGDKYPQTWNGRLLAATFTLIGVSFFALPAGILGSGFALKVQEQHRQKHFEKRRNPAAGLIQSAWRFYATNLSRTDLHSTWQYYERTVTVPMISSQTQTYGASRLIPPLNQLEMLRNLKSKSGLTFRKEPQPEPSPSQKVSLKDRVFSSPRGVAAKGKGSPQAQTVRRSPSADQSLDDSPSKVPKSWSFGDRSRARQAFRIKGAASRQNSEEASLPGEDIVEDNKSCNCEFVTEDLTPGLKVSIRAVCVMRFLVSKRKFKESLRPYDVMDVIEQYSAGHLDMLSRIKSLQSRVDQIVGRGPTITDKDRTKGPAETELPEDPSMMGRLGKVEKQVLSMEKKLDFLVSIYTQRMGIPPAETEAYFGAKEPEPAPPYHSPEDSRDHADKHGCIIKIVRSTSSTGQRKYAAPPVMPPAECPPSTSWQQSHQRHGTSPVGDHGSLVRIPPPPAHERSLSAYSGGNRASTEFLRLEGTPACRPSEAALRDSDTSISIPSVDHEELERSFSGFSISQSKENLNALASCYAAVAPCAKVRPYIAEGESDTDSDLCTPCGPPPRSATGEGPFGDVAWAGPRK
KCNQ2 block: KCNQ2 (rat) channel inhibition | O88943 | CHO-K1 KCNQ2, FluxOR thallium flux, 20 min; hits give low values | B-score at 10 µM | 310,000 tested, 1.1% active | AID 2156;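 active = fluorescence ratio B-score at most minus 3 library SDs, with starting brightness B-score within 2 library SDs, cut at about -5.5 in these data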
Kir21 confirm: confirmation of mouse Kir2.1 potassium channel inhibitors | shares compounds with KCNQ2 pot | Tl flux remaining, % of negative control (hits give low values), % at 10 µM | Kir2.1-expressing cells, FluxOR thallium flux fluorescence; hits give low values | 2,300 tested, 41% active;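 active = Primary-screen hit whose thallium flux fell at least 3 control SD below untreated wells in both duplicates, with normal baseline fluorescence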;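 note: 0% = blank wells without stimulus and 100% = stimulated no-compound controls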
HEK293 ctr: parental HEK293 activity in Kir2.1 inhibitor counter-screen; shares compounds with KCNQ2 pot; parental HEK293 cells, FluxOR thallium flux fluorescence; 0% = unstimulated blank wells; FluxOR signal as % of negative control (100 = no effect), % at 10 µM; 2,300 tested, 19% active;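 active = dye signal at least 3 control SD above or below untreated wells in both duplicates, raw fluorescence within 3, either direction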;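 note: percent is based on the flux ratio of peak minus minimum fluorescence over baseline F0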
CHO-K1 ctr: alters thallium flux in parental CHO-K1 cells, KCNQ2 counter-screen | shares compounds with KCNQ2 pot | 1,200 tested, 43% active | activity increase over 3SD of controls, % at 10 µM | FluxOR thallium flux fluorescence; zero = vehicle mean+3SD, 100% = vehicle-minus-blank window;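 active = signal rise of at least 3 SD above the untreated control mean, in both duplicate wells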;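 note: counter screen of KCNQ2 potentiator hits so any rise reflects channel-independent effects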
KCNQ1 pot spec: tests whether KCNQ2 potentiators also act on human KCNQ1; shares compounds with KCNQ2 pot; CHO KCNQ1 stable, FluxOR thallium flux fluorescence; beyond 3SD, as % of vehicle-control signal; activation over 3SD threshold, % at 10 µM; 1,200 tested, 28% active; AID 2283;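 active = fluorescence ratio rise of at least 3 SD of vehicle wells above their mean, in both replicate wells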;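 note: 0% = vehicle mean plus 3 SD and 100% = vehicle minus unstimulated blank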
KCNQ2 pot conf: rat KCNQ2 channel potentiator confirmation; shares compounds with KCNQ2 pot; CHO-KCNQ2 cells, FluxOR thallium flux fluorescence; potentiation, less the hit threshold, % at 10 µM; 1,200 tested, 68% active; AID 2287;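 active = fluorescence ratio rising 3 SD or more over the vehicle control mean in both replicates, plus primary screen hit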;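 note: peak minus minimum thallium fluorescence divided by baseline after K/Tl stimulus; 0% = vehicle mean plus 3 SD and 100% = vehicle minus unstimulated blank difference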
Kir21 spec: tests whether KCNQ2 potentiators also affect mouse Kir2.1; HEK293 Kir2.1, FluxOR thallium flux fluorescence; activity over 3SD threshold, % at 10 µM; 1,200 tested, 2% active; shares compounds with KCNQ2 pot;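 active = fluorescence ratio rise of at least 3 SD above the vehicle-control mean, seen in both replicates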;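 note: 0% = vehicle mean plus 3 SD and 100% = vehicle minus no-stimulus blank window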
KCNQ2 W236L MoA: KCNQ2 potentiators acting on retigabine-insensitive rat KCNQ2 W236L mutant. shares compounds with KCNQ2 pot. CHO KCNQ2-W236L, automated patch clamp current. current increase over 3SD of negative controls (%), hits give high values, % at 25 µM. 940 tested, 10% active. AID 2558;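 active = current increase at least 3 SD of the untreated controls above them in both duplicate recordings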
* = called active by the depositor; i = inactive; x = no result given.

SMILES	KCNQ2 pot	KCNQ2 block	Kir21 confirm	HEK293 ctr	CHO-K1 ctr	KCNQ1 pot spec	KCNQ2 pot conf	Kir21 spec	KCNQ2 W236L MoA
Cc1cc(Cl)cc(Br)c1OCCCNCC(C)O (stereo not drawn)	1.3	i	27%*	i	x	x	x	x	x
CCN1CCN(C(=O)c2ccc3c(c2)c(C)c(C)n3Cc2ccccc2)CC1	x	i	x	x	x	x	x	x	x
COc1ccc(NC(=O)CC2C(=O)N(Cc3ccccc3)C(=S)N2CCN2CCOCC2)cc1 (stereo not drawn)	x	i	x	x	x	x	x	x	x
COc1cc(OC)c(OC)cc1CCC(C)NCCC(c1ccccc1)c1ccccc1 (stereo not drawn)	0.21	i	48%*	i	x	x	x	x	x
COc1ccccc1N1CCN(S(=O)(=O)CCNC(=O)Cc2ccc(F)cc2)CC1	x	i	x	x	x	x	x	x	x
CCN(CC)c1ccc(/C=C/C(=O)c2cccnc2)cc1	x	i	x	x	x	x	x	x	x
Cc1cccc(CC(=O)NCC2CCCCC2)c1	9.4*	i	i	i	39*	-18	28*	-27	i
COc1ccccc1C(=O)NNC(=O)C(=O)Nc1ccc(C)cc1	22*	i	i	416%*	-21	25*	47*	-17	i
COc1ccccc1C(=O)NNC(=O)C(=O)Nc1ccc(C)c(Cl)c1	28*	i	i	312%*	78*	-9	54*	-27	i
NS(=O)(=O)c1ccc(CCNC(=O)CCCNC(=O)c2ccc(Cl)cc2)cc1	1.8	i	x	x	x	x	x	x	x
Cc1ccc2c(c1)-c1c(cnn1CC(=O)O)CO2	x	i	x	x	x	x	x	x	x
CC(C)(CO)NC(=S)NCc1ccco1	0.12	i	x	x	x	x	x	x	x
O=C(Oc1ccc(C(=S)N2CCOCC2)cc1)c1ccccc1[N+](=O)[O-]	x	i	x	x	x	x	x	x	x
O=C(CSc1c2c(nc3cc(Cl)ccc13)CCCC2)NCc1ccco1	x	i	57%*	i	x	x	x	x	x
CCC(NC(=S)NCc1ccc(F)cc1)c1ccc(C(C)C)cc1 (stereo not drawn)	7.2*	i	i	i	78*	-13	21*	-29	i
O=C(CN1C(=O)COc2ccc(S(=O)(=O)N3CCCC3)cc21)NC1CC1	x	i	x	x	x	x	x	x	x
CC1(C)CC(NS(=O)(=O)c2ccc3ccccc3c2)CC(C)(C)N1	0.65	i	x	x	x	x	x	x	x
Cn1cnc(S(=O)(=O)NC2CCN(Cc3c(F)cccc3Cl)CC2)c1	1.8	i	x	x	x	x	x	x	x
O=C(OCC(=O)N1c2ccccc2Sc2ccccc21)C1CC(=O)N(Cc2ccco2)C1 (stereo not drawn)	x	i	x	x	x	x	x	x	x
CCOC(=O)c1c(-c2ccccc2)csc1NC(=S)NC	7.8*	i	i	220%*	-4	-22	7.3*	-27	i
COc1cccc(/C=C/C(=O)Nc2ccc3c(c2)OCCO3)c1OC	0.34	i	x	x	x	x	x	x	x
COc1ccc(F)c(CN(C)CC2CCCN(CCc3ccc(F)cc3)C2)c1 (stereo not drawn)	x	i	31%*	i	x	x	x	x	x
O=C(NCc1nc2ccccc2[nH]1)C1=C[C@H](C2CC2)C[C@H](OCc2ccc(CO)cc2)O1	0.82	i	x	x	x	x	x	x	x
O=C(COC(=O)CN1C(=O)NC2(CCCC2)C1=O)Nc1c(Cl)cccc1C(F)(F)F	0.73	i	x	x	x	x	x	x	x
Cc1cc(-c2nnnn2-c2cc(Cl)cc(Cl)c2)no1	x	i	x	x	x	x	x	x	x
